Source: PubChem BioAssay (EPA / NIEHS)
Results filed as inconclusive are left out. Activity calls are given as the source filed them. Rule for the calls, unless noted: active = hit-call score of the fitted dose curve at least 0.9, where 1 is the maximum; inactive = score below 0.9.

Key:
[1] = target: Nuclear respiratory factor 1 (Homo sapiens) (UniProt Q16656); test: ATG_NRF1_CIS: Attagene CIS-FACTORIAL HepG2 Assay for human Nuclear Respiratory Factor 1 (NRF1) Orphan Gene (AID 2282987); details: HepG2 NRF1 cis-element reporter, Attagene multiplex; actives raise or lower the signal
Summary of the method: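 Measured: fluorescent reporter-specific RT-PCR products from transfected HepG2 cells, separated by capillary electrophoresis. Exposure lasted 24 h. Analysis used bidirectional curve fitting with DMSO as negative control.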

[2] = ATG_NFI_CIS: Attagene CIS-FACTORIAL HepG2 Assay for human Nuclear Factor I (NFI) (AID 2282989); details: HepG2 cis-regulatory reporter, NFI response element transcription; actives raise or lower the signal
Summary of the method: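 Cells: human liver HepG2, transiently transfected with promoter-regulated reporter transcription units. Exposure 24 h. Detection: fluorescent RT-PCR products separated by capillary electrophoresis, normalised to DMSO negative control.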

[3] = target: Myc proto-oncogene protein (Homo sapiens) (UniProt P01106); test: ATG_Myc_CIS: Attagene CIS-FACTORIAL HepG2 Assay for human Myelocytomatosis (Myc) Proto-Oncogene Transcription Factor (AID 2282990); details: HepG2, Attagene cis-reporter transcription factor activity; actives raise or lower the signal
Summary of the method: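 After 24 h chemical treatment of HepG2 cells carrying multiplexed cis-regulated reporter constructs, reporter transcripts quantified by RT-PCR and capillary electrophoresis of fluorescent fragments. Gain or loss fitted against DMSO baseline.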

[4] = ATG_NRF2_ARE_CIS: Attagene CIS-FACTORIAL HepG2 Assay for human Nuclear Factor Erythroid 2 Related Factor 2 (NFR2) response to Antioxidant Response Elements (ARE) (AID 2282992); details: HepG2 Attagene ARE/NRF2 reporter, transcription factor activity; actives raise or lower the signal;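 for AC50: reporter mRNA level measured by RT-PCR and capillary electrophoresis fluorescence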
Summary of the method: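 Multiplexed reporter mRNA profiling in HepG2 after a 24 h chemical exposure. Curves fitted in both directions relative to DMSO negative control.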

[5] = ATG_Oct_MLP_CIS: Attagene CIS-FACTORIAL HepG2 Assay for human Octamer-Binding Transcription Factor (Oct) (AID 2282993); details: HepG2 Attagene cis-factorial Oct reporter, mRNA; actives raise or lower the signal
Summary of the method: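 HepG2, transient MRTU transfection, cis promoter elements; 24 h dosing; RT-PCR/CE fluorescence read-out of reporter mRNA; fit both directions vs DMSO.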

[6] = target: Cellular tumor antigen p53 (Homo sapiens) (UniProt P04637); test: ATG_p53_CIS: Attagene CIS-FACTORIAL HepG2 Assay for human p53 Transcription Factor (AID 2282994); details: HepG2 p53 cis-element reporter, Attagene mRNA; actives raise or lower the signal
Summary of the method: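 Multiplexed reporter mRNA assay in human HepG2 liver cells; cis-regulated units report endogenous factor activity. Values come from bidirectional curve fitting against DMSO negative control after 24 h treatment.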

[7] = BSK_3C_uPAR: BioMAP Diversity Plus: 3C Assay for Urokinase-type plasminogen activator receptor (uPAR) Biomarker Activity (AID 2282998); details: BioMAP 3C HUVEC, uPAR biomarker ELISA; actives raise or lower the signal
Summary of the method: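 A multiplexed primary-cell system built on human umbilical vein endothelium was used, with chemical present for 24 h before reading. Cell-surface uPAR was detected by ELISA; signal change in either direction counted against DMSO.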

[8] = BSK_3C_VCAM1: BioMAP Diversity Plus: 3C Assay for Vascular cell adhesion molecule 1 (VCAM1) Biomarker Activity (AID 2282999); details: BioMAP 3C HUVEC, VCAM1 ELISA, cytokine-stimulated; actives raise or lower the signal
Summary of the method: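 Endothelial cells from human umbilical vein are treated with test chemical. At 24 h, VCAM-1 is measured by ELISA, and responses in either direction are fitted relative to DMSO.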

[9] = BSK_4H_Eotaxin3: BioMAP Diversity Plus: 4H Assay for Eotaxin 3 Biomarker Activity (AID 2283000); details: primary human endothelial cells (HUVEC); actives raise or lower the signal;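 note: CCL26 protein level quantified by ELISA in parallel with SRB cytotoxicity check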
Summary of the method: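 Chemicals were added to human umbilical vein endothelium cultures, and Eotaxin-3 was quantified by ELISA at 24 h. Values were derived by bidirectional fitting with DMSO serving as negative control and activity baseline.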

[10] = target: human Peroxisome Proliferator-activated Receptor alpha (PPARa), PPARA (gene 5465) (UniProt Q07869); test: ATG_PPARa_TRANS: Attagene TRANS-FACTORIAL HepG2 Assay for human Peroxisome Proliferator-activated Receptor alpha (PPARa) (AID 2283001; active = hit-call score of the fitted dose curve at least 0.9, where 1 is the maximum)
Summary of the method: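 Reporter transcripts from GAL4-UAS units in transfected HepG2 were quantified 24 h after dosing. Detection used reverse transcription, PCR, fluorescent primer extension and capillary electrophoresis, with DMSO as baseline.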

[11] = read-out: Intercellular Adhesion Molecule 1 (ICAM1), ICAM1 (gene 3383); test: BSK_3C_ICAM1: BioMAP Diversity Plus: 3C Assay for Intercellular Adhesion Molecule 1 (ICAM1) Biomarker Activity (AID 2283003); details: primary human endothelial cells (HUVEC); actives raise or lower the signal
Summary of the method: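 Human vascular endothelial primary cells, 3C conditions, 24 h treatment. ICAM-1 by ELISA.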

[12] = BSK_3C_Proliferation: Cell Proliferation Assessment in the BioMAP Diversity Plus: 3C Assay (AID 2283006); details: primary human endothelial cells (HUVEC)
Summary of the method: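 Proliferation of human vascular endothelial primary cells after 48 h dosing, quantified as SRB-stained protein at 560 nm relative to DMSO.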

[13] = target: Nuclear receptor subfamily 1 group I member 2 (Homo sapiens) (UniProt O75469); test: ATG_PXR_TRANS: Attagene TRANS-FACTORIAL HepG2 Assay for human Pregnane X Receptor (PXR) (AID 2283008; active = hit-call score of the fitted dose curve at least 0.9, where 1 is the maximum)
Summary of the method: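 Measures mRNA induction of a GAL4-UAS-driven reporter in human HepG2 cells transiently expressing PXR fused to Gal4, following 24 h treatment. DMSO served as negative control and baseline.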

[14] = target: human Peroxisome Proliferator-activated Receptor delta (PPARd), PPARD (gene 5467) (UniProt Q03181); test: ATG_PPARd_TRANS: Attagene TRANS-FACTORIAL HepG2 Assay for human Peroxisome Proliferator-activated Receptor delta (PPARd) (AID 2283002; active = hit-call score of the fitted dose curve at least 0.9, where 1 is the maximum)
Summary of the method: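 Read-out is induced reporter mRNA, quantified by RT-PCR with fluorescent labelling and capillary electrophoresis after 24 h dosing. Cells are HepG2 transiently carrying multiple GAL4-UAS reporter units driven by exogenous NR-GAL4 chimeras; DMSO serves as baseline.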

[15] = target: human Retinoic Acid Receptor beta (RARb), RARB (gene 5915) (UniProt P10826); test: ATG_RARb_TRANS: Attagene TRANS-FACTORIAL HepG2 Assay for human Retinoic Acid Receptor beta (AID 2283004; active = hit-call score of the fitted dose curve at least 0.9, where 1 is the maximum)
Summary of the method: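 Transient transfection of HepG2 with multiple reporter units → chemical dosing, 24 h → total RNA isolation → RT with oligo(dT) → reporter-specific PCR, 6-FAM primer extension, HpaI digest → capillary electrophoresis. Positive direction vs DMSO control.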

[16] = target: Peroxisome proliferator-activated receptor gamma (Homo sapiens) (UniProt P37231); test: ATG_PPARg_TRANS: Attagene TRANS-FACTORIAL HepG2 Assay for human Peroxisome Proliferator-activated Receptor-gamma (PPARg) (AID 2283007; active = hit-call score of the fitted dose curve at least 0.9, where 1 is the maximum)
Summary of the method: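 Twenty-four hours after chemical dosing of transiently transfected HepG2 cells, isolated RNA was converted to cDNA, reporter sequences amplified and 6-FAM-labelled, then HpaI-digested and analysed by capillary electrophoresis. Signal increase against DMSO was fitted.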

[17] = target: human Retinoic Acid Receptor gamma (RARg), RARG (gene 5916) (UniProt P13631); test: ATG_RARg_TRANS: Attagene TRANS-FACTORIAL HepG2 Assay for human Retinoic Acid Receptor gamma (RARg) (AID 2283009; active = hit-call score of the fitted dose curve at least 0.9, where 1 is the maximum)
Summary of the method: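 HepG2, RARg-GAL4 TRANS system, 24 h exposure; reporter mRNA by RT-PCR + CE fluorescence; increase over DMSO.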

[18] = target: Retinoic acid receptor alpha (Homo sapiens) (UniProt P10276); test: ATG_RARa_TRANS: Attagene TRANS-FACTORIAL HepG2 Assay for human Retinoic Acid Receptor alpha (RARa) (AID 2283005; active = hit-call score of the fitted dose curve at least 0.9, where 1 is the maximum)
Summary of the method: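 Reporter transcripts, measured by RT-PCR with fluorescent labeling and capillary electrophoresis after 24 h dosing, reflect activity of an exogenous human RARa–GAL4 fusion in transiently transfected HepG2. Fitted for increase relative to DMSO.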

[19] = BSK_3C_TissueFactor: BioMAP Diversity Plus: 3C Assay for Tissue Factor Biomarker Activity (AID 2282997); details: BioMAP 3C HUVEC, tissue factor biomarker readout; actives raise or lower the signal
Summary of the method: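 ELISA read-out of Tissue Factor levels on human umbilical vein endothelium collected 24 h after chemical dosing. Gain or loss of signal was fitted relative to DMSO.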

Measured: AC50

Chain of human Retinoic Acid Receptor beta (RARb), RARB (gene 5915) (P10826 whole entry, looked up): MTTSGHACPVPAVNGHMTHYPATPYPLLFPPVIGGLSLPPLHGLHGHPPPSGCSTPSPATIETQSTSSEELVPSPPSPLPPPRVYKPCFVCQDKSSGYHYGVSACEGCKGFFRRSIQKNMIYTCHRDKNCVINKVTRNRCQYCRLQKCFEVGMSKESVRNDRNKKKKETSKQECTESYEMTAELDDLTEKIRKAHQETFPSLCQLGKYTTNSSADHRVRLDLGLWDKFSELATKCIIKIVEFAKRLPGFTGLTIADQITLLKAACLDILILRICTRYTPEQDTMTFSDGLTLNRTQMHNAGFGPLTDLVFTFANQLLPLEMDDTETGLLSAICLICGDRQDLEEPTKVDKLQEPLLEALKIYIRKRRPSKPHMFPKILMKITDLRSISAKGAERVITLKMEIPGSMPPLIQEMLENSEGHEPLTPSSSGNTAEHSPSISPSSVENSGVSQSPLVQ
Chain of human Retinoic Acid Receptor gamma (RARg), RARG (gene 5916) (P13631 whole entry, looked up, the tested form may be a part): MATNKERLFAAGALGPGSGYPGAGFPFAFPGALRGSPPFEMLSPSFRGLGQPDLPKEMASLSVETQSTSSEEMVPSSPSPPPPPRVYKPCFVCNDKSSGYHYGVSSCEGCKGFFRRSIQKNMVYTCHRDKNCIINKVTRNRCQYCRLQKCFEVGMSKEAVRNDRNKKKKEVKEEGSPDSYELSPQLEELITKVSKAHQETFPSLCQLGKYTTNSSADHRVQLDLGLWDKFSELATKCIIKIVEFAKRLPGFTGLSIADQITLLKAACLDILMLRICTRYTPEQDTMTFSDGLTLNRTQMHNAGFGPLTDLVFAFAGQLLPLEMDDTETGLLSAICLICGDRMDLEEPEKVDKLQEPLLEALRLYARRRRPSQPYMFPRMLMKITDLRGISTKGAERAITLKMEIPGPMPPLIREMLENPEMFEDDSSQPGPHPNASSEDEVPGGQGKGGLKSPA
Chain of Nuclear receptor subfamily 1 group I member 2 (Homo sapiens) (O75469 whole entry, looked up, the tested form may be a part): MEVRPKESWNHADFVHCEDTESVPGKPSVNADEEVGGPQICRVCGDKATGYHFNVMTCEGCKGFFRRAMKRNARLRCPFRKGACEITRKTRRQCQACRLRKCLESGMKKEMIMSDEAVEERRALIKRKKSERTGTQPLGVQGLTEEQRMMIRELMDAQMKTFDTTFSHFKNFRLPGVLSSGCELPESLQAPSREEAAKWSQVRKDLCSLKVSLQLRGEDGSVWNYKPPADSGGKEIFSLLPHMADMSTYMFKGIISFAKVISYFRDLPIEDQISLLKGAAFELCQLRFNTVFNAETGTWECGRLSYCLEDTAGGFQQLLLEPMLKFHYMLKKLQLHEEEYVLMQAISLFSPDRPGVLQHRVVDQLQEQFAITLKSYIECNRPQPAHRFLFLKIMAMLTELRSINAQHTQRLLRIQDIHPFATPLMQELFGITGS
Chain of Peroxisome proliferator-activated receptor gamma (Homo sapiens) (P37231 whole entry, looked up): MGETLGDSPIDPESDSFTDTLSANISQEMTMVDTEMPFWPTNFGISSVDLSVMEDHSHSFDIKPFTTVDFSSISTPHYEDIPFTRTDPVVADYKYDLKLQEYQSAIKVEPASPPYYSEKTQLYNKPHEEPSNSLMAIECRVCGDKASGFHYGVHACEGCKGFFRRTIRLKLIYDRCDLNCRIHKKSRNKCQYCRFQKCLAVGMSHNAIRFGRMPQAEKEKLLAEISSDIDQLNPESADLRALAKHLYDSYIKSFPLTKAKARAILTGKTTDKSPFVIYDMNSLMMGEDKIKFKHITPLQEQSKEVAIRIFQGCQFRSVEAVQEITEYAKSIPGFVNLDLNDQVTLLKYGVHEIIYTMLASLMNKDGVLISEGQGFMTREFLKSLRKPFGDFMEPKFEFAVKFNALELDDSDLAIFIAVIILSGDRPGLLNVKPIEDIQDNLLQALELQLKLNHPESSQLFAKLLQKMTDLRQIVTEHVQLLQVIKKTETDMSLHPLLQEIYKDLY
Chain of Nuclear respiratory factor 1 (Homo sapiens) (Q16656 whole entry, looked up): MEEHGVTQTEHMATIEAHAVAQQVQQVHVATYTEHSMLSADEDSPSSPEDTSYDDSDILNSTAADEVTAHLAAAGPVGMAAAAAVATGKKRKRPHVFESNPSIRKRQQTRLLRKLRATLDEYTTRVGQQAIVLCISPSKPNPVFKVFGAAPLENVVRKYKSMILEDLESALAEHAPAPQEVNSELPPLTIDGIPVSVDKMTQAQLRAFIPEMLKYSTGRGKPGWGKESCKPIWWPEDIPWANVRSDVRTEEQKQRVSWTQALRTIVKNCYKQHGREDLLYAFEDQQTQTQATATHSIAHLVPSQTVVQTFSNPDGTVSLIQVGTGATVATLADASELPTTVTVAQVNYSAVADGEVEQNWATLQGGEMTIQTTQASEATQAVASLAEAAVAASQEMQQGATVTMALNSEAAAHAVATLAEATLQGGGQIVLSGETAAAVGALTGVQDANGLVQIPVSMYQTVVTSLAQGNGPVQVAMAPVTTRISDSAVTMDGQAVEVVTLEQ
Chain of Myc proto-oncogene protein (Homo sapiens) (P01106 whole entry, looked up, the tested form may be a part): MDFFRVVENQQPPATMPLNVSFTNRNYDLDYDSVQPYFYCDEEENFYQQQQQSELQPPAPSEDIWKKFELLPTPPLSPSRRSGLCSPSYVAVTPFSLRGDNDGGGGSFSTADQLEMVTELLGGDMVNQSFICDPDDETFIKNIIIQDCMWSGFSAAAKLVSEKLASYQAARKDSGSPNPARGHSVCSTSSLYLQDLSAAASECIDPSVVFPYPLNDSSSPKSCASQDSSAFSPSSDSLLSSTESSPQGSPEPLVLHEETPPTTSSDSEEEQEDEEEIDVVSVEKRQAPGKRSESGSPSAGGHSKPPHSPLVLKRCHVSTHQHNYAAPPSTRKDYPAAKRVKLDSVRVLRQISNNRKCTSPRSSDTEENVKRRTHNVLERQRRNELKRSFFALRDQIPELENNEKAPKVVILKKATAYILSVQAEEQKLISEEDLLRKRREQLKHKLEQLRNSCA
Chain of human Peroxisome Proliferator-activated Receptor alpha (PPARa), PPARA (gene 5465) (Q07869 whole entry, looked up, the tested form may be a part): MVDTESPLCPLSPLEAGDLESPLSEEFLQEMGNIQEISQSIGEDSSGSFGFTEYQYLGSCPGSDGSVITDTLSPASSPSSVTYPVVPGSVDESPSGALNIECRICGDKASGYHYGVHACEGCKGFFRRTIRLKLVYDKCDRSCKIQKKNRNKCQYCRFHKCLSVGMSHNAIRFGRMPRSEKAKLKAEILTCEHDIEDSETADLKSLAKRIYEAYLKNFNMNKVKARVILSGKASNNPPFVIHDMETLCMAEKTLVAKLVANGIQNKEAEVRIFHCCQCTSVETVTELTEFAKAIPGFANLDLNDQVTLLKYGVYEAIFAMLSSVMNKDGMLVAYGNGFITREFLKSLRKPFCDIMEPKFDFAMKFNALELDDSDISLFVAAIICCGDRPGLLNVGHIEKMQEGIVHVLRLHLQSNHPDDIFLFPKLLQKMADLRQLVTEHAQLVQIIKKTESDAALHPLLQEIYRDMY
Chain of Cellular tumor antigen p53 (Homo sapiens) (P04637 whole entry, looked up): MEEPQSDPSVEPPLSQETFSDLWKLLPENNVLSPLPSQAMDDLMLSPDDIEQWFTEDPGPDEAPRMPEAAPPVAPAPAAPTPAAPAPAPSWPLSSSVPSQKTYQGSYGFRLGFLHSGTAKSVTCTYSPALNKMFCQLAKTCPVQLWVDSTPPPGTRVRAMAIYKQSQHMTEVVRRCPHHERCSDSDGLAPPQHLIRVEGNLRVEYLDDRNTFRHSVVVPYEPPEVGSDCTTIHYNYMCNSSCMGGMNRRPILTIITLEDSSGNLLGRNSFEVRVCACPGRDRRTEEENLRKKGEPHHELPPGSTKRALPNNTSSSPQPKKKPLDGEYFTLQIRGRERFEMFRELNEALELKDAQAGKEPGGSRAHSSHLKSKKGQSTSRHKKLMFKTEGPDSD
Chain of human Peroxisome Proliferator-activated Receptor delta (PPARd), PPARD (gene 5467) (Q03181 whole entry, looked up, the tested form may be a part): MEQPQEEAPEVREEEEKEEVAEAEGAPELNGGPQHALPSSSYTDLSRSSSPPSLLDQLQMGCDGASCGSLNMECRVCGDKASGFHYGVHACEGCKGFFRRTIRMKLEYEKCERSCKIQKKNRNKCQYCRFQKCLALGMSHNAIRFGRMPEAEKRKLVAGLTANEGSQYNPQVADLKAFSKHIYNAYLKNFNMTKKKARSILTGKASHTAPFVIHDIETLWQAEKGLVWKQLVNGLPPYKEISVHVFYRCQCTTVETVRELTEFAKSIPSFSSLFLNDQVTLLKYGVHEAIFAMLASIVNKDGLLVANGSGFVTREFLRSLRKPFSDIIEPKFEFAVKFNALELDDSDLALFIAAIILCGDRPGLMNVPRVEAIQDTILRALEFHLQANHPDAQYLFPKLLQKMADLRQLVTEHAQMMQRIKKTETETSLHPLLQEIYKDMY
Chain of Retinoic acid receptor alpha (Homo sapiens) (P10276 whole entry, looked up, the tested form may be a part): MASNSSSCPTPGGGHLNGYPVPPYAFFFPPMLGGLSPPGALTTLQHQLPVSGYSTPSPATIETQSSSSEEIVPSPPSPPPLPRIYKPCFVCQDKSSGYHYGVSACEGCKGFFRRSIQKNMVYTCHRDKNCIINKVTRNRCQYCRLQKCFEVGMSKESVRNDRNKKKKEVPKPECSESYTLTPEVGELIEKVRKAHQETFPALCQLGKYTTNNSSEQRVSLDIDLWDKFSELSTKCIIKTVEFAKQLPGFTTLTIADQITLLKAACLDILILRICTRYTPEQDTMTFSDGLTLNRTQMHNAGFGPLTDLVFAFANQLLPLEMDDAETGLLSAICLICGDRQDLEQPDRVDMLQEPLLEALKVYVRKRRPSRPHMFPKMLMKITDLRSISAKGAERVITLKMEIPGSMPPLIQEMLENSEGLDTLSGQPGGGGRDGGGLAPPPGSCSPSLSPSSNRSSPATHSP

C[C@]12C=CC(=O)C=C1CC[C@H]1[C@@H]3C[C@@H](O)[C@](O)(C(=O)CO)[C@@]3(C)C[C@H](O)[C@@]12F
not listed: [14] | [15] | [16] | [17] | [18] | [19]
inactive: all other assays above

O=C(NO)C1(NS(=O)(=O)c2ccc(Oc3ccc(F)cc3)cc2)CCOCC1
active: [4] 33 µM | [13] 31.7 µM
not listed: [6] | [10] | [18] | [19]
inactive: all other assays above

OCCC(F)(F)C(F)(F)C(F)(F)C(F)(F)F
not listed: [19]
inactive: all other assays above

CCOC(N)=O
not listed: [10] | [11] | [13] | [15] | [16] | [17] | [18] | [19]
inactive: all other assays above

O=C(Cl)C(F)(F)C(F)(F)C(F)(F)C(=O)Cl
not listed: [4] | [11]
inactive: all other assays above

O=S1(=O)CCCO1
not listed: [4] | [11] | [13] | [15] | [16] | [17] | [18]
inactive: all other assays above
